Results taken from PubChem BioAssay (NCI).
This is part of a sample that, as a whole, favours compounds with a hit. Of some 83,000 tested, about 20% had one in any assay.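 The endpoint reported here, percent growth, reads 100 for growth as untreated, 0 for no net growth and -100 for all cells dead.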 A number with no mark means an inactive call. Calls of active or inactive are those of the source. The calls were made as follows: active = growth percent below 10; inactive = the rest.

Experiments:
Assay in all cases: NCI-60 one-dose screen, 48 h (100 = growth as untreated, 0 = no growth, -100 = all killed)
Conditions in all cases: 10 µM unless noted
HCT-15 colon = tested on: HCT-15 colon
HT29 colon = tested on: HT29 colon
SNB-75 CNS = tested on: SNB-75 CNS
SNB-19 CNS = tested on: SNB-19 CNS
U251 CNS = tested on: U251 CNS
PC-3 prostate = tested on: PC-3 prostate
SK-MEL-5 melanoma = tested on: SK-MEL-5 melanoma
UACC-62 melanoma = tested on: UACC-62 melanoma
SK-MEL-28 melanoma = tested on: SK-MEL-28 melanoma
LOX IMVI melanoma = tested on: LOX IMVI melanoma

SMILES | growth (HCT-15 colon) | growth (HT29 colon) | growth (SNB-75 CNS) | growth (SNB-19 CNS) | growth (U251 CNS) | growth (PC-3 prostate) | growth (SK-MEL-5 melanoma) | growth (UACC-62 melanoma) | growth (SK-MEL-28 melanoma) | growth (LOX IMVI melanoma)
C=CCN1C(=O)c2cccc3c(N4CCOCC4)ccc(c23)C1=O | -9.11% (active) | 6.76% (active) | 12.8% | 24.9% | 5.37% (active) | -21.3% (active) | -62.7% (active) | -24.7% (active) | 5.67% (active) | 
CN(C)CCCC1(c2ccc(F)cc2)OCc2cc(-c3ccc4cc[nH]c4c3)ccc21 (stereo unspecified) | 25.8% | 4.73% (active) | 33.8% | 69.2% | 17.5% | 43.5% | 56.6% | 56.9% | 64.1% | 
Cc1ccc(-c2nc(/C=C3/C(=O)Nc4ccc(F)cc43)c3ccccn23)cc1 | -3.43% (active) | 17.2% | 92.2% | 95% | 64.3% | 68.1% | 86.7% | 74.7% | 103% | 63.8%
CC1=CC(c2ccco2)=C2C(N)=NNC2N1 (stereo unspecified) | 99.7% | 104% | 64% | 92.9% | 96.8% | 101% | 101% | 89.3% | 96.5% | 
C=C1C(=O)O[C@H]2[C@H]1CC/C(COC(=O)c1ccc(C(=O)O)s1)=C\CC[C@@]1(C)O[C@@H]21 | 4.14% (active) | 7.91% (active) | 71.2% | 48% | 22.4% | 18.1% | 91.4% | 3.21% (active) | 11.7% | 
COc1ccc(/C=C(/c2ccccc2)[N+](=O)[O-])c(OC)c1 | -36.4% (active) | -19.2% (active) | 53.3% | -9.71% (active) | -59.8% (active) | -20.6% (active) | -25% (active) | -53.9% (active) | -25.3% (active) | -83.5% (active)
Cc1ccc(C(=O)c2ccc(CC(=O)N=Nc3c(O)[nH]c4ccc(Br)cc34)n2C)cc1 | 96.7% | 105% | 84% | 89% | 92.6% | 89.3% | 95.9% | 94.6% | 102% | 
COc1cccc(/C=N/NC(=O)c2ccccc2N2CCCC2)c1O | 19.4% | 69.3% | 67.4% | 65.8% | 46.7% | 72% | 58.4% | 42.5% | 72.1% | 25.4%
C#CCOc1cccc(-c2ncnc3cc(NC(=O)C=C)ccc23)c1 | 24% | 10.8% | 10.6% | 50.6% | 51.4% | 37.2% | 68.5% | 34.6% | 70.5% | 
CCN1C(=O)N(CC)C2C1NC(=S)N2/N=C/c1ccc(OC)cc1 (stereo unspecified) | 33.2% | 8.46% (active) | 15.1% | 52.8% | 40.3% | 55.9% | 43.3% | 38.5% | 71% | 
COC(=O)c1cc(Br)ccc1O | 101% | 103% | 91.5% | 108% | 102% | 94.5% | 95.2% | 102% | 107% | 
Cc1ccc(N2C(=O)CCC2=O)cc1 | 96.3% | 98.9% | 103% | 104% | 105% | 99.5% | 100% | 98% | 105% | 102%
CSc1nc(C)c([N+](=O)[O-])c(N)n1 | 107% | 85.4% | 98.7% | 96.9% | 87.9% | 85.3% | 102% | 98% | 120% | 96.7%
S=c1[nH]c(=S)c2c(-c3ccccc3)c(-c3ccccc3)oc2[nH]1 | 99.1% | 102% | 95.2% | 96.2% | 95.9% | 103% | 108% | 93.9% | 105% | 96.5%
C=CC(=O)Nc1ccc(Nc2nccc(-c3ccc(N4CCCC4)c(C#N)c3)n2)cc1 | -36.7% (active) | 2.55% (active) | 15.4% | 41.5% | 5.57% (active) | 23.6% | 15.4% | 52.9% | -46.1% (active) | 69.4%
CC1(C)[C@@H](O[C@@H]2OC[C@@H](O[C@@H]3O[C@H](CO)[C@@H](O)[C@H](O)[C@H]3O[C@@H]3OC[C@@H](O)[C@H](O)[C@H]3O)[C@H](O)[C@H]2O[C@@H]2O[C@H](CO)[C@@H](O)[C@H](O)[C@H]2O)CC[C@]2(C)[C@H]3CC[C@]45OC[C@@]6(CC[C@](C)(C=O)C[C@H]64)[C@H](O)C[C@@]5(C)[C@]3(C)CC[C@@H]12 | -46.4% (active) | -85.3% (active) | -78.5% (active) | -68.4% (active) | -89.8% (active) | -85.1% (active) | -27.7% (active) | -71.8% (active) | -76.4% (active) | -73.2% (active)
c1ccc2c(c1)CCCc1nnc3nc4ccccc4n3c1-2 | 40.2% | 31.4% | 45.4% | 56.5% | 38.5% | 37.1% | 56.5% | 57.7% | 83.7% | 
Cc1ccc2nc(NC(=O)CSc3nc(-c4ccccc4)c(C#N)c4nnnn34)sc2c1 | 113% | 106% | 96.6% | 102% | 104% | 99.7% | 102% | 94.7% | 111% | 96.3%
O=C(C1CCCCC1)[C@@H]1[C@]2(C(=O)NC3CCCCC32)[C@@H]2CCCN2[C@@]12C(=O)NC1CCC(Cl)CC12 (stereo partly specified) | -83.4% [100 µM] (active) | -85.2% [100 µM] (active) | -68.8% [100 µM] (active) | -92.5% [100 µM] (active) | -90.6% [100 µM] (active) | -87.9% [100 µM] (active) | -97.1% [100 µM] (active) | -95.4% [100 µM] (active) | -83% [100 µM] (active) | -83.4% [100 µM] (active)
C=C(C)[C@@H]1CCC[C@]2(C(=O)N3CCN(C)CC3)CC[C@]3(C)[C@@H](CC[C@@H]4[C@@]5(C)CC/C(=N\NC(=O)c6ccncc6)C(C)(C)[C@@H]5CC[C@]43C)[C@@H]12 | 92.1% | 98.8% | 77.7% | 83.5% | 99.8% | 87% | 92.9% | 87.4% | 95.5% | 
CCOC(=O)C(=CNc1cnc(Nc2ccc(N3CCOCC3)cc2)nc1Oc1ccc(OC)cc1)C(=O)OCC | 69.4% | 40.6% | -14.3% (active) | 41.7% | -19.4% (active) | 67.7% | 74% | 47.1% | 76.6% | 
O=S1(=O)C=C(c2ccccc2)C(c2ccccc2)=C1 | -6.66% (active) | -34.3% (active) | 50% | 76.6% | 14.8% | 39.6% | 27.4% | 5.7% (active) | 17.9% | -69.4% (active)
Cc1ncc(C(=O)Nc2ccc(CN3CCN(C)CC3)c(C(F)(F)F)c2)cc1C#Cc1cnc(N)c2ncccc12 | 20% | -13.8% (active) | 50.9% | 81% | 45.7% | 5.19% (active) | -59.3% (active) | 7.13% (active) | -77.4% (active) | 
COc1cc(/C=C/C(=O)c2ccc(-n3cc(CN4CCN(c5cc6c(cc5F)c(=O)c(C(=O)O)cn6C5CC5)CC4)nn3)cc2)ccc1O | 71.7% | 53.3% | 89.2% | 53.8% | 34.3% | 74% | 78.7% | 61.2% | 95.8% | 36.9%
CNC(C)[C@H]1CCC2C3CC=C4C(=O)[C@@H](NC(=O)C=C(C)C)CC[C@]4(C)C3CC[C@@]21C (stereo partly specified) | -54.1% (active) | -52% (active) | 22.5% | 53.4% | 18.2% | 6.67% (active) | -89.8% (active) | -67.2% (active) | -86.1% (active) | 
C=CCC(CCCC)(C(=O)OCC)C(=O)OCC | 96% | 102% | 77.2% | 99% | 102% | 94.8% | 113% | 99.6% | 115% | 99.7%
O=C1NC(=O)/C(=C/c2c(-c3ccccc3)nc3sc(COc4ccccc4)nn23)S1 | 97.2% | 117% | 108% | 95.6% | 96.7% | 111% | 97.9% | 90% | 110% | 
